From PubChem BioAssay
AmpC detergent = AmpC beta-lactamase inhibition with detergent present; 370,000 tested, 0.041% active; AmpC hydrolysis of nitrocefin, absorbance 480 nm, 0.01% Triton; P00811; Potency, µM (doses to about 114 µM), for the others: top-dose activity change, negative = inhibition, usual class: inhibitors;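 also: 0% = no-compound wells and -100% = no-enzyme wells; nearly all actives have a fitted effect of over 25% in size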
Target sequence (P00811 whole entry, looked up): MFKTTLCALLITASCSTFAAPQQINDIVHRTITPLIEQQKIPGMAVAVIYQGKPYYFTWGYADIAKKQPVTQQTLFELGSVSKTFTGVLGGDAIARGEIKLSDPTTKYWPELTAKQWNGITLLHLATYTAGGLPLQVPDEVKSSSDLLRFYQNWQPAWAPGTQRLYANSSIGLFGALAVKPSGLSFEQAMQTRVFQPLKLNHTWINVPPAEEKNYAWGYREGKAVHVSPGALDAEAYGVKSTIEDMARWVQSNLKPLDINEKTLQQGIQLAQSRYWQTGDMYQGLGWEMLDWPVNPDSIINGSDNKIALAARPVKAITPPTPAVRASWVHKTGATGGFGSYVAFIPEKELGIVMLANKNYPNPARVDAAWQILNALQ
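AmpC (5.3 nM in the dispensed reagent) in 20 mM phosphate pH 7.0 with 0.01% (detergent screen) or 0.0001% Triton X-100 was preincubated with compounds for 15 min at room temperature. Nitrocefin was then added from an 800 uM solution, and hydrolysis was followed at 480 nm.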
Pf growth 48h = P. falciparum growth inhibition at 48 hours (one generation); P. falciparum luciferase growth in erythrocytes, 48 h; Potency, µM (series often up to 28.7 µM), for the others: at the highest dose activity change, negative = inhibition, usual class: inhibitors; 310,000 tested, 5.9% active; also: % is scaled to controls: 0 for no effect and ±100 for the full control effect
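Here the parasites carry a stable luciferase gene and grow inside erythrocytes in Albumax-based RPMI medium with compound for one erythrocytic cycle. Activity is scored as loss of luminescent signal.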
Sm TGR block = inhibitors of Schistosoma mansoni thioredoxin glutathione reductase; Q962Y6; purified TGR, DTNB reduction, TNB absorbance 405 nm; Potency, µM (highest dose often 114 µM), for inactives: at the top dose activity change, negative = inhibition, actives largely listed as inhibitors; 360,000 tested, 3% active; AID 485364; also: % is scaled to controls: 0 for no effect and ±100 for the full control effect; nearly all actives have a fitted effect of over 60% in size
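TGR 20 nM + NADPH 100 uM (dispensed conc.), cpd preinc 15 min RT; start with NADPH (500 uM addition) then DTNB (15 mM addition). Kinetic TNB absorbance, 405 nm filter. Four-parameter Hill fit across titration.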
Pf growth 96h = P. falciparum growth inhibition at 96 hours | AID 504834 | P. falciparum luciferase reporter growth, 96 h | Potency, µM (top dose mostly 28.7 µM), for inactives: top-dose activity change, negative = inhibition, most hits filed as inhibitors | 320,000 tested, 6.9% active; also: % is scaled to controls: 0 for no effect and ±100 for the full control effect
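P. falciparum expressing integrated firefly luciferase, in erythrocytes at 2% hematocrit, 0.05% parasitemia, incubated with compounds 96 h at 37 C, 5% CO2. Growth inhibition read as loss of luminescence; two-generation exposure targets delayed-death apicoplast inhibitors.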
SARS PLP yeast = SARS-CoV PLP inhibition in yeast | S. cerevisiae expressing SARS-CoV PLpro, growth rescue | 330,000 tested, 0.19% active | Potency, µM (titrated, usually from 32.9 µM), for the others: at the top dose activity, positive = growth rescue, actives largely listed as activators; calls by dose curve; also: 0% is about no effect; nearly all actives have a fitted effect of over 55% in size
AmpC no deterg = blocks E. coli AmpC beta-lactamase in detergent-free assay | P00811 | AmpC nitrocefin hydrolysis, absorbance 480 nm, 0.0001% Triton | Potency, µM (highest dose often 57.1 µM), without a hit: at the highest dose activity change, negative = inhibition, hits mostly inhibitors | 330,000 tested, 0.52% active;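 also: plate controls were no compound for no effect and no enzyme for full effect; nearly all actives have a fitted effect of over 20% in size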
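20 mM phosphate pH 7.0 + 0.01% (detergent screen) or 0.0001% Triton X-100; 5.3 nM AmpC reagent; cpd preinc 15 min RT; nitrocefin (800 uM stock) to start; A480 q20 s × 4 min; Activity was normalised to no-enzyme and no-compound control wells.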
The depositor's hits bear a star; i = inactive; u = inconclusive; x = not tested or not shown. An excerpt weighted towards active compounds, which were near 12% of everything screened. Unless noted, calls follow the shape of the dose curve; as a rule, active = well fitted curve in the direction sought with a large enough effect; inconclusive = small, poorly fitted or top-dose-only effect, or another doubt; inactive = no such curve, though single readings can be large; an effect the other way counts as inactive or inconclusive. Potency is read from the fitted curve at half-maximal effect.

SMILES | AmpC detergent | Pf growth 48h | Sm TGR block | Pf growth 96h | SARS PLP yeast | AmpC no deterg
COCCNC(=O)c1cccc(OC2CCN(Cc3ccc(F)cc3OC)CC2)c1 | -13.0% | -0.1% | 3.3% | 70.8% | 2.5% | -10.5%
O=S(=O)(Nc1cccc(-c2ccc(N3CCCCCC3)nn2)c1)c1ccccc1F | -8.1% | 98.7% | -10.0% | 14.7µM* | -1.3% | -44.9%
COc1ccc(OC)c(C2C(C(=O)Nc3ccc(C)cc3)=C(C)Nc3nnnn32)c1 (centres undefined) | -6.9% | x | 4.4% | x | x | x
CCCn1c(=N)n(CCOc2ccc(OC)cc2)c2ccccc21 | u | 14.7µM* | 0.0% | x | 0.7% | 12.7%
CC(=O)c1ccc(N2C(=O)C3C(C2=O)C(C(=O)c2ccc(Cl)cc2)N2CCCC32)cc1 (centres undefined) | u | u | 12.6µM* | -8.4% | -5.9% | -21.7%
O=C(Nc1cccc(C(F)(F)F)c1)C1CCCN1S(=O)(=O)c1cccc2nsnc12 (centres undefined) | -14.5% | x | 9.6% | x | x | x
CC(=O)Nc1ccc(-c2csc(NNC(=O)c3ccc(C)cc3)n2)cc1 | -4.2% | 5.7% | x | 13.9% | 1.5% | -20.5%
COc1ccc(C(=O)Nc2ccc3c(c2)N(C2CCCC2)C(=O)c2ccccc2S3)cc1OC | 3.8% | x | 6.6% | x | x | x
Cc1ccc2nc(-c3cccc(NC(=O)CSc4ccc(Cl)cc4)c3)oc2c1 | 3.9% | x | 0.6% | x | x | x
O=C(NCC(c1cccs1)N1CCOCC1)c1cn(-c2ccccc2)nc1-c1ccccc1 (centres undefined) | -13.5% | u | 3.7% | 13.1µM* | 2.1% | 158.3%
CCc1cc2c(=O)c(-c3nc4ccccc4n3C)c(COCC(=O)O)oc2cc1O | 2.1% | -16.4% | 11.8% | -21.9% | 1.9% | -31.2%
CCc1nc2ccc(C(=O)N3CCN(c4cccc(C(F)(F)F)c4)CC3)cc2nc1CC | -2.8% | -17.0% | 6.9% | u | -8.1% | 206.1%
NC(=O)C1CCN(C2CC(=O)N(c3ccc(F)c(Cl)c3)C2=O)CC1 (centres undefined) | u | 6.3% | 25.1µM* | 44.9% | -39.8% | -11.4%
COc1ccc(Nc2nc(C)c3ccccc3n2)cc1 | -7.7% | 115.1% | 3.3% | 3.7µM* | -3.9% | -16.4%
O=C(Cc1ccc(Cl)c(Cl)c1)Nc1ccccc1N1CCOCC1 | 6.5% | 0.4% | -15.2% | -29.1% | 1.4% | -24.1%
CCOc1ccc(NC(=O)Cn2c(=O)n(CCc3ccccc3)c(=O)c3c4c(sc32)CCCC4)cc1 | 3.6% | x | -1.5% | x | x | x
Cc1nc(S(=O)(=O)N2CCN(c3ccc(Cl)cc3)CC2)cn1C | 12.0% | x | 37.2% | x | x | x
CC(=O)N1CCc2cc(Br)cc(S(=O)(=O)CCC(=O)N3CCN(c4cccc(C)c4C)CC3)c21 | 2.1% | x | 2.7% | x | x | x
CCn1c(Cc2ccccc2)nnc1SCC(=O)c1c(N)n(C2CC2)c(=O)[nH]c1=O | 5.3% | u | 5.7% | 9.28µM* | -1.8% | -16.5%
Cc1ccccc1C(=O)NC(=S)NCc1cccnc1 | 0.1% | 5.5% | -24.9% | 1.4% | -1.1% | -6.2%
CCOc1ccc(S(=O)(=O)N2CCN=C2c2ccccc2)cc1 | 3.0% | -1.0% | 3.1% | u | 0.9% | 0.5%
OC[C@H]1O[C@@H]2O[C@H]3[C@H](O)[C@@H](O)[C@@H](O[C@H]4[C@H](O)[C@@H](O)[C@@H](O[C@H]5[C@H](O)[C@@H](O)[C@@H](O[C@H]6[C@H](O)[C@@H](O)[C@@H](O[C@H]7[C@H](O)[C@@H](O)[C@@H](O[C@H]8[C@H](O)[C@@H](O)[C@@H](O[C@H]1[C@H](O)[C@H]2O)O[C@@H]8CO)O[C@@H]7CO)O[C@@H]6CO)O[C@@H]5CO)O[C@@H]4CO)O[C@@H]3CO | x | 0.9% | x | 2.2% | x | x
COc1ccc(-n2c(Cc3cccn3C)nnc2SCC(=O)Nc2ccc(Cl)cc2)cc1 | 5.5% | 11.7µM* | 50.1µM* | 14.9% | 2.7% | 1µM*
CCN(CC)C(=O)CSc1nc2ccccc2c(=O)n1CC1CCCCC1 | u | 4.15µM* | -7.7% | u | 3.4% | 72.0%
CC1CCCCC1NC(=O)c1ccc(S(=O)(=O)NNC(=O)c2ccncc2)cc1 (centres undefined) | -3.6% | 2.08µM* | -21.3% | -11.4% | 2.9% | -25.1%
COc1cccc(N(C(=O)Cn2nnc3ccccc32)C(C(=O)NCc2ccco2)c2cccnc2)c1 (centres undefined) | u | 8.28µM* | -15.1% | x | -3.7% | 57.5%
